From PubChem BioAssay (NCI)
Compounds without any hit were thinned out: in the full panel of roughly 79,000, 15% have a hit. Active and inactive are the calls of the source. Rule as the data show it: active = growth inhibition above about 70%; inactive = the rest.

How the values were obtained:
[1] = NCI Yeast Anticancer Drug Screen. Data for the rad52 strain (AID 147);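 also: 0% = growth of vehicle-treated control cultures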; conditions: S. cerevisiae rad52 mutant growth inhibition, hits give high values
In short: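 The repair-mutant yeast strain was incubated with compounds, then growth was read and inhibition derived relative to vehicle.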

[2] = NCI Yeast Anticancer Drug Screen. Data for the wt1 strain (AID 149);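 also: 0% = growth of vehicle-treated wt1 cultures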; conditions: S. cerevisiae wt1 strain (SPY 50644) growth inhibition, hits give high values
In short: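 Using yeast strain wt1, compound-induced growth inhibition was determined against vehicle-treated cultures.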

[3] = NCI Yeast Anticancer Drug Screen. Data for the rad50EPP+ strain (AID 151);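 also: 0% = growth of vehicle-treated control cultures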; conditions: S. cerevisiae rad50 mutant strain, hits give high values
In short: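 Vehicle-normalised growth inhibition; rad50EPP+ yeast strain, altered in DNA damage repair, compound-treated.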

[4] = NCI Yeast Anticancer Drug Screen. Data for the mgt1 strain (AID 153); conditions: S. cerevisiae mgt1 mutant growth inhibition, hits give high values
In short: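 Vehicle-normalized growth inhibition is determined in mgt1 yeast, a strain selected for a defined alteration in DNA repair or cell cycle control.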

[5] = NCI Yeast Anticancer Drug Screen. Data for the rad50 strain (AID 155);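 also: 0% = growth of vehicle-only cultures of the same strain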; conditions: S. cerevisiae rad50 strain growth inhibition, hits give high values
In short: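 Relative growth inhibition (compound vs vehicle) was measured in yeast with a defined repair-gene alteration.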

[6] = NCI Yeast Anticancer Drug Screen. Data for the mec2-1 strain (AID 157); conditions: S. cerevisiae mec2-1 strain, hits give high values
In short: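 Mutant yeast (mec2-1) grown with compound; growth inhibition relative to vehicle control reported.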

[7] = NCI Yeast Anticancer Drug Screen. Data for the rad14 strain (AID 159);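 also: 0% = growth of vehicle-treated control cultures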; conditions: S. cerevisiae rad14 strain growth inhibition, hits give high values
In short: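 Screen for anticancer potential: a yeast strain altered in DNA damage repair is grown with compound, and reduced growth is quantified against vehicle controls.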

[8] = NCI Yeast Anticancer Drug Screen. Data for the sgs1 mgt1 strain (AID 161);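 also: 0% = growth of cultures given vehicle only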; conditions: S. cerevisiae sgs1 mgt1 strain, hits give high values
In short: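 Growth of a repair-deficient yeast mutant was monitored after compound treatment and expressed as inhibition relative to vehicle-treated cultures.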

[9] = NCI Yeast Anticancer Drug Screen. Data for the CLN2oe strain (AID 163);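 also: 0% = growth of vehicle-only control cultures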; conditions: S. cerevisiae CLN2oe strain, hits give high values
In short: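 Compounds are applied to yeast harbouring a defined cell-cycle control change; reduced growth compared with vehicle-treated controls gives the value.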

[10] = NCI Yeast Anticancer Drug Screen. Data for the cln2 rad14 strain (AID 165);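 also: 0% = growth equal to vehicle treated cultures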; conditions: S. cerevisiae cln2 rad14 strain, hits give high values
In short: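 Readout is yeast growth inhibition versus vehicle-treated controls, using a strain with cln2 and rad14 alterations exposed to compound.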

[11] = NCI Yeast Anticancer Drug Screen. Data for the bub3 strain (AID 167); conditions: S. cerevisiae bub3 mutant strain, hits give high values
In short: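 Screening used yeast with an engineered genetic alteration affecting cell cycle control. Compound-exposed cultures were compared with vehicle cultures, and reduced growth was taken as inhibition.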

[12] = NCI Yeast Anticancer Drug Screen. Data for the wt2 strain (AID 169);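 also: 0% = growth of vehicle-treated yeast cultures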; conditions: S. cerevisiae wt2 strain growth inhibition, hits give high values
In short: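 Against vehicle-treated controls, the growth of yeast exposed to each compound was compared, and the inhibition was recorded.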

[13] = NCI Yeast Anticancer Drug Screen. Data for the mlh1 rad18 strain (AID 175); conditions: S. cerevisiae mlh1 rad18 strain growth inhibition, hits give high values
In short: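 Genetically defined yeast (DNA repair-deficient) exposed to compounds; growth inhibition determined relative to vehicle.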

[14] = NCI Yeast Anticancer Drug Screen. Data for the rad18 strain (AID 177); conditions: S. cerevisiae rad18 mutant growth inhibition, hits give high values
In short: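 Vehicle-treated cultures served as the baseline for scoring compound-induced growth inhibition in DNA-repair-mutant yeast.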

[15] = NCI Yeast Anticancer Drug Screen. Data for the mlh1 strain (AID 171);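 also: 0% = growth of vehicle-treated control cultures of the same strain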; conditions: S. cerevisiae mlh1 strain growth inhibition, hits give high values
In short: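 Measured: yeast growth. Reference: vehicle-treated controls. Organism: strain with a defined alteration affecting DNA damage repair or cell cycle control, treated with compound.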

[16] = at 5.0 µM (retest, dose inferred, filed as 0.5)
[17] = at 50.0 µM (retest, dose inferred, filed as 5.0)

Measured: growth inhibition

N#CSc1ccc(S(N)(=O)=O)cc1
inactive: [1]; at 1.2 µM -51% | [1]; at 3.7 µM -48% | [1]; at 11.0 µM -51% | [1]; at 33.0 µM -1% | [1]; at 100.0 µM 64% | [2]; at 1.2 µM -43% | [2]; at 3.7 µM -50% | [2]; at 11.0 µM -31% | [2]; at 33.0 µM -9% | [2]; at 100.0 µM 53% | [3]; at 1.2 µM -67% | [3]; at 3.7 µM -50% | [3]; at 11.0 µM -91% | [3]; at 33.0 µM -86% | [3]; at 100.0 µM -14% | [4]; at 1.2 µM -81% | [4]; at 3.7 µM -91% | [4]; at 11.0 µM -44% | [4]; at 33.0 µM -62% | [4]; at 100.0 µM 46% | [5]; at 1.2 µM -55% | [5]; at 3.7 µM -39% | [5]; [16] 51% | [5]; at 11.0 µM -36% | [5]; at 33.0 µM 17% | [5]; at 50.0 µM 56.9% | [6]; at 1.2 µM -84% | [6]; at 3.7 µM -60% | [6]; [16] 51% | [6]; at 11.0 µM -37% | [6]; at 33.0 µM -2% | [6]; at 50.0 µM 47.6% | [6]; at 100.0 µM 63% | [7]; at 1.2 µM -36% | [7]; at 3.7 µM -43% | [7]; at 11.0 µM -51% | [7]; at 33.0 µM -30% | [7]; at 100.0 µM 3% | [8]; [16] 0% | [8]; at 50.0 µM 62.1% | [9]; at 1.2 µM -27% | [9]; at 3.7 µM -13% | [9]; at 11.0 µM 2% | [9]; at 33.0 µM 29% | [9]; at 100.0 µM 66% | [10]; [16] 64% | [10]; at 50.0 µM 41.4% | [11]; at 1.2 µM -23% | [11]; at 3.7 µM -37% | [11]; [16] 5% | [11]; at 11.0 µM -17% | [11]; at 33.0 µM 37% | [12]; at 1.2 µM -48% | [12]; at 3.7 µM -45% | [12]; at 11.0 µM -32% | [12]; at 33.0 µM -25% | [12]; at 100.0 µM 50% | [13]; [16] 40% | [13]; at 50.0 µM 59.1% | [14]; at 1.2 µM -47% | [14]; at 3.7 µM -45% | [14]; at 11.0 µM -57% | [14]; at 33.0 µM 28%
active: [5]; [17] 97% | [5]; at 100.0 µM 73% | [6]; [17] 95% | [8]; [17] 85% | [10]; [17] 82% | [11]; [17] 86% | [11]; at 50.0 µM 75.8% | [11]; at 100.0 µM 79% | [13]; [17] 98% | [14]; at 100.0 µM 81%

C/C(=N\NC(=S)SCc1ccccc1)c1ccccn1
inactive: [1]; at 1.2 µM 15% | [1]; at 3.7 µM 13% | [1]; at 11.0 µM 60% | [2]; at 1.2 µM -13% | [2]; at 3.7 µM -15% | [2]; at 11.0 µM 58% | [3]; at 1.2 µM 40% | [3]; at 3.7 µM 47% | [4]; at 1.2 µM 13% | [4]; at 3.7 µM 24% | [5]; at 1.2 µM 17% | [5]; at 3.7 µM 22% | [5]; [16] 8% | [5]; at 11.0 µM 69% | [5]; [17] 0% | [6]; at 1.2 µM 38% | [6]; at 3.7 µM 51% | [6]; [16] -5% | [7]; at 1.2 µM -10% | [7]; at 3.7 µM -4% | [7]; at 11.0 µM 31% | [8]; [16] -1% | [9]; at 1.2 µM 2% | [9]; at 3.7 µM 2% | [9]; at 11.0 µM 60% | [10]; [16] 3% | [11]; at 1.2 µM 3% | [11]; at 3.7 µM 20% | [11]; [16] 30% | [12]; at 1.2 µM -36% | [12]; at 3.7 µM -25% | [15]; at 1.2 µM 13% | [15]; at 3.7 µM 24% | [13]; [16] -12% | [14]; at 1.2 µM 39% | [14]; at 3.7 µM 53%
active: [1]; at 33.0 µM 93% | [1]; at 100.0 µM 91% | [2]; at 33.0 µM 95% | [2]; at 100.0 µM 94% | [3]; at 11.0 µM 78% | [3]; at 33.0 µM 95% | [3]; at 100.0 µM 92% | [4]; at 11.0 µM 83% | [4]; at 33.0 µM 96% | [4]; at 100.0 µM 92% | [5]; at 33.0 µM 95% | [5]; at 50.0 µM 88% | [5]; at 100.0 µM 92% | [6]; at 11.0 µM 92% | [6]; at 33.0 µM 96% | [6]; [17] 96% | [6]; at 50.0 µM 90.2% | [6]; at 100.0 µM 92% | [7]; at 33.0 µM 94% | [7]; at 100.0 µM 92% | [8]; [17] 95% | [8]; at 50.0 µM 86.2% | [9]; at 33.0 µM 96% | [9]; at 100.0 µM 89% | [10]; [17] 95% | [10]; at 50.0 µM 86.1% | [11]; at 11.0 µM 82% | [11]; at 33.0 µM 95% | [11]; [17] 95% | [11]; at 50.0 µM 87% | [11]; at 100.0 µM 91% | [12]; at 11.0 µM 72% | [12]; at 33.0 µM 95% | [12]; at 100.0 µM 92% | [15]; at 11.0 µM 83% | [15]; at 33.0 µM 96% | [15]; at 100.0 µM 92% | [13]; [17] 95% | [13]; at 50.0 µM 87.5% | [14]; at 11.0 µM 80% | [14]; at 33.0 µM 96% | [14]; at 100.0 µM 91%

c1ccc2c(c1)Oc1cccc3cccc-2c13
active: [5]; [16] 95% | [5]; [17] 98% | [6]; [16] 99% | [6]; [17] 99%
inactive: [1]; at 1.2 µM 5% | [1]; at 3.7 µM 3% | [1]; at 11.0 µM 5% | [1]; at 33.0 µM 38% | [1]; at 100.0 µM 58% | [2]; at 1.2 µM -11% | [2]; at 3.7 µM 1% | [2]; at 11.0 µM -8% | [2]; at 33.0 µM 3% | [2]; at 100.0 µM 10% | [3]; at 1.2 µM 11% | [3]; at 3.7 µM 8% | [3]; at 11.0 µM 34% | [3]; at 33.0 µM 43% | [3]; at 100.0 µM 63% | [4]; at 1.2 µM -1% | [4]; at 3.7 µM -8% | [4]; at 11.0 µM 1% | [4]; at 33.0 µM 16% | [4]; at 100.0 µM 27% | [5]; at 1.2 µM -2% | [5]; at 3.7 µM 8% | [5]; at 11.0 µM 5% | [5]; at 33.0 µM 23% | [5]; at 50.0 µM 67.2% | [5]; at 100.0 µM 62% | [6]; at 1.2 µM -6% | [6]; at 3.7 µM 4% | [6]; at 11.0 µM -3% | [6]; at 33.0 µM 2% | [6]; at 50.0 µM 17.6% | [6]; at 100.0 µM 20% | [7]; at 1.2 µM 0% | [7]; at 3.7 µM 6% | [7]; at 11.0 µM 21% | [7]; at 33.0 µM 36% | [7]; at 100.0 µM 39% | [8]; [16] 0% | [8]; [17] 43% | [8]; at 50.0 µM 47.6% | [9]; at 1.2 µM 18% | [9]; at 3.7 µM 16% | [9]; at 11.0 µM 8% | [9]; at 33.0 µM 14% | [9]; at 100.0 µM 18% | [10]; [16] 34% | [10]; [17] 20% | [10]; at 50.0 µM 25.4% | [11]; at 1.2 µM 6% | [11]; at 3.7 µM -6% | [11]; [16] -5% | [11]; at 11.0 µM -3% | [11]; at 33.0 µM 17% | [11]; [17] 55% | [11]; at 50.0 µM 56.4% | [11]; at 100.0 µM 36%
